From the supplement of paper PMC11732987, “Enantioselective OTUD7B fragment discovery through chemoproteomics screening and high-throughput optimisation” (Communications Chemistry, 2025)

What was measured:
Experiment in all cases: log2 ratio of Biotin-Ahx-Ub-VS probe labelling (fragment/DMSO); higher = less target engagement (more negative = stronger competition), active = hit call of the paper (q ≤ 0.05, log2 ratio ≤ -1)
Conditions in all cases: compound concentration: 200 uM; treatment time: 3 h
USP34 = USP34 (UniProt Q70CQ2)
Summary of the method: (§1)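 The table lists average log2 ratios of fragment over vehicle, from an unpaired t-test on global-median-normalised Spectronaut label-free quantities. Proteins with ≥2 unique peptides were used. Samples were HEK293T lysate (495 µg) treated in triplicate with fragment at 200 µM or vehicle for 3 h, then with Biotin-Ahx-Ub-VS (0.5 µM final) for 1 h, with labelled DUBs NeutrAvidin-enriched and run by diaPASEF LC-MS/MS.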

USP36 = biological target: T1, USP36 (UniProt Q9P275)
T1 sequence (whole entry): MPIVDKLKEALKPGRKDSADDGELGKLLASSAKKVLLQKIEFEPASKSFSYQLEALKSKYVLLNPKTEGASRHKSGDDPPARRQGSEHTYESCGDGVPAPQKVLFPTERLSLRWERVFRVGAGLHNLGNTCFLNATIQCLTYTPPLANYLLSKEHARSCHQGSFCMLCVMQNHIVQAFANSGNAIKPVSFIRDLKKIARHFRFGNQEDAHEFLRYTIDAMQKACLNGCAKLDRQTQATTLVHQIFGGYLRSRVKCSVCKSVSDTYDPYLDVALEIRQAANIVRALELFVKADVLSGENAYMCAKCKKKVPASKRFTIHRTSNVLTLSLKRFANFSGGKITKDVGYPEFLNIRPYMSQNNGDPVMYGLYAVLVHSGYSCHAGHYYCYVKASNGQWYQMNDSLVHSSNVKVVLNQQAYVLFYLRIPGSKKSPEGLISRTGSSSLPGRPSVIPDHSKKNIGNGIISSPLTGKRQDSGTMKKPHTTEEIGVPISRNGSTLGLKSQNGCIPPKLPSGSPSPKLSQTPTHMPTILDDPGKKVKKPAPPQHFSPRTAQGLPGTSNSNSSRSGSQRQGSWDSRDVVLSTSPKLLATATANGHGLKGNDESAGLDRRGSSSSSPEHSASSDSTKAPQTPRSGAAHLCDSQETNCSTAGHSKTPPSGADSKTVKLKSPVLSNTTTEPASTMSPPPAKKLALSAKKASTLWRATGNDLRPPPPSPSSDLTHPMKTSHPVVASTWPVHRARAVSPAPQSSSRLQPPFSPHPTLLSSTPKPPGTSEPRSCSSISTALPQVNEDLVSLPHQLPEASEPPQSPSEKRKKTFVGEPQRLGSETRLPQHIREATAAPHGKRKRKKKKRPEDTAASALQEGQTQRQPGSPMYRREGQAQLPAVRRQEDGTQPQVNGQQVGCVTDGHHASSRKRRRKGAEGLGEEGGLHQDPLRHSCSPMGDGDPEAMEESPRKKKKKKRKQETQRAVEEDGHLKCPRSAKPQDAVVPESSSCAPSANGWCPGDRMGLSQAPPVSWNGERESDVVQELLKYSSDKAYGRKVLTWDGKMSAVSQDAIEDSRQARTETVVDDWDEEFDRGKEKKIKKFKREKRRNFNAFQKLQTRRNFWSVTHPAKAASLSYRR
Summary of the method: as §1

USP38 = biological target: T2, USP38 (UniProt Q8NB14)
T2 sequence (whole entry): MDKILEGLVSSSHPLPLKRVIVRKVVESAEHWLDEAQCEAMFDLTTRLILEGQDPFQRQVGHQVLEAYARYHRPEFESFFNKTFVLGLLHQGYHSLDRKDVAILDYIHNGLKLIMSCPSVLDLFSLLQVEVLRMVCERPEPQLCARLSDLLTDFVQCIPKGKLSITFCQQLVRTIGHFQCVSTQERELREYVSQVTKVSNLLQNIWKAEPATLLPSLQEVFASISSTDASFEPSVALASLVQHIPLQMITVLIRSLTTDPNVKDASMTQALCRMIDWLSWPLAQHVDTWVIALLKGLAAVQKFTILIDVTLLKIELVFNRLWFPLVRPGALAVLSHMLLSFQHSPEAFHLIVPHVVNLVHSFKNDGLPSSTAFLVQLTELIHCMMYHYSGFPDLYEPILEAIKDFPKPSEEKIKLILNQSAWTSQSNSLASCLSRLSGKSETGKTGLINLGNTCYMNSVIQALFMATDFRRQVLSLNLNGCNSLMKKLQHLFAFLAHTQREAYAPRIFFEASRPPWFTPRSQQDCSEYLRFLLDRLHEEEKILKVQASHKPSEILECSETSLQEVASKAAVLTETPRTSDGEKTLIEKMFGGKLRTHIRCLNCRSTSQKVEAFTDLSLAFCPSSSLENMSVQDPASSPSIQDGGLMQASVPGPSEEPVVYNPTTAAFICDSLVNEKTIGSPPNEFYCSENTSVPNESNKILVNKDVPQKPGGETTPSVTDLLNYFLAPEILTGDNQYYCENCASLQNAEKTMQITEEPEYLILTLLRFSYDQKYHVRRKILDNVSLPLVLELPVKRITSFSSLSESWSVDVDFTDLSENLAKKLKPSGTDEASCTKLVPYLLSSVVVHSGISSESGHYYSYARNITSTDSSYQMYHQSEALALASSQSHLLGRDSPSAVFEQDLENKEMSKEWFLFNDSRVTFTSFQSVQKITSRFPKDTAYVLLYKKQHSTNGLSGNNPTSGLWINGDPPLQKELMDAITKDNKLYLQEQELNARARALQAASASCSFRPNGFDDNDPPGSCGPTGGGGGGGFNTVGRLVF
Summary of the method: as §1

USP39 = biological target: T3, USP39 (UniProt Q53GS9)
T3 sequence (whole entry): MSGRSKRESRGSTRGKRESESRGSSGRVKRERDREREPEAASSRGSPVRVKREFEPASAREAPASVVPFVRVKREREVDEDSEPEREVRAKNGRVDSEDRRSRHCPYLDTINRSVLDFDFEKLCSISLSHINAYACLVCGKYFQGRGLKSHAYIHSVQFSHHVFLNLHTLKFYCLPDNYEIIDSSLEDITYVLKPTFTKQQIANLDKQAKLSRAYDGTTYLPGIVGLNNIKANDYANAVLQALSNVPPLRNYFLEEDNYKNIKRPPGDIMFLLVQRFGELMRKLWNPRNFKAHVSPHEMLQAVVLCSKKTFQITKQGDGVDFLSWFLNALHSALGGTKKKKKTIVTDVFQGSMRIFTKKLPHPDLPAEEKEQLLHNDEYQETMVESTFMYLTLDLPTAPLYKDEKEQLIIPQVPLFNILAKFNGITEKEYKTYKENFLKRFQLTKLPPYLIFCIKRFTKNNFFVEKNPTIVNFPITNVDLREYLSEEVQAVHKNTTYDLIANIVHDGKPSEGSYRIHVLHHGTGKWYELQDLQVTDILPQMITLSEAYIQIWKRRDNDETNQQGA
Summary of the method: as §1

USP4 = biological target: T4, USP4 (UniProt Q13107)
T4 sequence (whole entry): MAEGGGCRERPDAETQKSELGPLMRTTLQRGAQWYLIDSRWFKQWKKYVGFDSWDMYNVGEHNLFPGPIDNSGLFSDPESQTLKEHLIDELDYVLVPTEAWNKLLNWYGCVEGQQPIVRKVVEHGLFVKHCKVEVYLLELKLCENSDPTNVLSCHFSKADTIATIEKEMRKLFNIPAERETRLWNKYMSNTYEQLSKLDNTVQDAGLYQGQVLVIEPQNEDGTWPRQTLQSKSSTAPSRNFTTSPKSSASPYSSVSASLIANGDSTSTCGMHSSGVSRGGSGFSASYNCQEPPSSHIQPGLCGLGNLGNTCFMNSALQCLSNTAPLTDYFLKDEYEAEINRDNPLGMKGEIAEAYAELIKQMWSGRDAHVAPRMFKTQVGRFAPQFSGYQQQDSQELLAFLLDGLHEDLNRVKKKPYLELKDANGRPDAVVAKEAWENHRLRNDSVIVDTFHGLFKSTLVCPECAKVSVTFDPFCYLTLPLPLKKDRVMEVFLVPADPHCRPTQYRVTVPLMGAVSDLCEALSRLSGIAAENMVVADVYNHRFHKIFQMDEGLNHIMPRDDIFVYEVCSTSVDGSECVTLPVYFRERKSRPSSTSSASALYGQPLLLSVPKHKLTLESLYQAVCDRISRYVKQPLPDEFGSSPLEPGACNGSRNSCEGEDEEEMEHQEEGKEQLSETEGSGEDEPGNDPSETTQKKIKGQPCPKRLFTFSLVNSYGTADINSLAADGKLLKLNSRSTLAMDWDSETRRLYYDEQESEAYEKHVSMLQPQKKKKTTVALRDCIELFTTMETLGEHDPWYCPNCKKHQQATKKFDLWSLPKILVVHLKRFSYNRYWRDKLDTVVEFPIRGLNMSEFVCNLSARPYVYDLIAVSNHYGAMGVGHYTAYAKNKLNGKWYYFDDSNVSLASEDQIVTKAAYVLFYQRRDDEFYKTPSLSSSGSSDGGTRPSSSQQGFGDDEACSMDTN
Summary of the method: as §1

Measured: log2 ratio of Biotin-Ahx-Ub-VS probe labelling

Chain of USP34 (Q70CQ2 whole entry, the tested form may be a part): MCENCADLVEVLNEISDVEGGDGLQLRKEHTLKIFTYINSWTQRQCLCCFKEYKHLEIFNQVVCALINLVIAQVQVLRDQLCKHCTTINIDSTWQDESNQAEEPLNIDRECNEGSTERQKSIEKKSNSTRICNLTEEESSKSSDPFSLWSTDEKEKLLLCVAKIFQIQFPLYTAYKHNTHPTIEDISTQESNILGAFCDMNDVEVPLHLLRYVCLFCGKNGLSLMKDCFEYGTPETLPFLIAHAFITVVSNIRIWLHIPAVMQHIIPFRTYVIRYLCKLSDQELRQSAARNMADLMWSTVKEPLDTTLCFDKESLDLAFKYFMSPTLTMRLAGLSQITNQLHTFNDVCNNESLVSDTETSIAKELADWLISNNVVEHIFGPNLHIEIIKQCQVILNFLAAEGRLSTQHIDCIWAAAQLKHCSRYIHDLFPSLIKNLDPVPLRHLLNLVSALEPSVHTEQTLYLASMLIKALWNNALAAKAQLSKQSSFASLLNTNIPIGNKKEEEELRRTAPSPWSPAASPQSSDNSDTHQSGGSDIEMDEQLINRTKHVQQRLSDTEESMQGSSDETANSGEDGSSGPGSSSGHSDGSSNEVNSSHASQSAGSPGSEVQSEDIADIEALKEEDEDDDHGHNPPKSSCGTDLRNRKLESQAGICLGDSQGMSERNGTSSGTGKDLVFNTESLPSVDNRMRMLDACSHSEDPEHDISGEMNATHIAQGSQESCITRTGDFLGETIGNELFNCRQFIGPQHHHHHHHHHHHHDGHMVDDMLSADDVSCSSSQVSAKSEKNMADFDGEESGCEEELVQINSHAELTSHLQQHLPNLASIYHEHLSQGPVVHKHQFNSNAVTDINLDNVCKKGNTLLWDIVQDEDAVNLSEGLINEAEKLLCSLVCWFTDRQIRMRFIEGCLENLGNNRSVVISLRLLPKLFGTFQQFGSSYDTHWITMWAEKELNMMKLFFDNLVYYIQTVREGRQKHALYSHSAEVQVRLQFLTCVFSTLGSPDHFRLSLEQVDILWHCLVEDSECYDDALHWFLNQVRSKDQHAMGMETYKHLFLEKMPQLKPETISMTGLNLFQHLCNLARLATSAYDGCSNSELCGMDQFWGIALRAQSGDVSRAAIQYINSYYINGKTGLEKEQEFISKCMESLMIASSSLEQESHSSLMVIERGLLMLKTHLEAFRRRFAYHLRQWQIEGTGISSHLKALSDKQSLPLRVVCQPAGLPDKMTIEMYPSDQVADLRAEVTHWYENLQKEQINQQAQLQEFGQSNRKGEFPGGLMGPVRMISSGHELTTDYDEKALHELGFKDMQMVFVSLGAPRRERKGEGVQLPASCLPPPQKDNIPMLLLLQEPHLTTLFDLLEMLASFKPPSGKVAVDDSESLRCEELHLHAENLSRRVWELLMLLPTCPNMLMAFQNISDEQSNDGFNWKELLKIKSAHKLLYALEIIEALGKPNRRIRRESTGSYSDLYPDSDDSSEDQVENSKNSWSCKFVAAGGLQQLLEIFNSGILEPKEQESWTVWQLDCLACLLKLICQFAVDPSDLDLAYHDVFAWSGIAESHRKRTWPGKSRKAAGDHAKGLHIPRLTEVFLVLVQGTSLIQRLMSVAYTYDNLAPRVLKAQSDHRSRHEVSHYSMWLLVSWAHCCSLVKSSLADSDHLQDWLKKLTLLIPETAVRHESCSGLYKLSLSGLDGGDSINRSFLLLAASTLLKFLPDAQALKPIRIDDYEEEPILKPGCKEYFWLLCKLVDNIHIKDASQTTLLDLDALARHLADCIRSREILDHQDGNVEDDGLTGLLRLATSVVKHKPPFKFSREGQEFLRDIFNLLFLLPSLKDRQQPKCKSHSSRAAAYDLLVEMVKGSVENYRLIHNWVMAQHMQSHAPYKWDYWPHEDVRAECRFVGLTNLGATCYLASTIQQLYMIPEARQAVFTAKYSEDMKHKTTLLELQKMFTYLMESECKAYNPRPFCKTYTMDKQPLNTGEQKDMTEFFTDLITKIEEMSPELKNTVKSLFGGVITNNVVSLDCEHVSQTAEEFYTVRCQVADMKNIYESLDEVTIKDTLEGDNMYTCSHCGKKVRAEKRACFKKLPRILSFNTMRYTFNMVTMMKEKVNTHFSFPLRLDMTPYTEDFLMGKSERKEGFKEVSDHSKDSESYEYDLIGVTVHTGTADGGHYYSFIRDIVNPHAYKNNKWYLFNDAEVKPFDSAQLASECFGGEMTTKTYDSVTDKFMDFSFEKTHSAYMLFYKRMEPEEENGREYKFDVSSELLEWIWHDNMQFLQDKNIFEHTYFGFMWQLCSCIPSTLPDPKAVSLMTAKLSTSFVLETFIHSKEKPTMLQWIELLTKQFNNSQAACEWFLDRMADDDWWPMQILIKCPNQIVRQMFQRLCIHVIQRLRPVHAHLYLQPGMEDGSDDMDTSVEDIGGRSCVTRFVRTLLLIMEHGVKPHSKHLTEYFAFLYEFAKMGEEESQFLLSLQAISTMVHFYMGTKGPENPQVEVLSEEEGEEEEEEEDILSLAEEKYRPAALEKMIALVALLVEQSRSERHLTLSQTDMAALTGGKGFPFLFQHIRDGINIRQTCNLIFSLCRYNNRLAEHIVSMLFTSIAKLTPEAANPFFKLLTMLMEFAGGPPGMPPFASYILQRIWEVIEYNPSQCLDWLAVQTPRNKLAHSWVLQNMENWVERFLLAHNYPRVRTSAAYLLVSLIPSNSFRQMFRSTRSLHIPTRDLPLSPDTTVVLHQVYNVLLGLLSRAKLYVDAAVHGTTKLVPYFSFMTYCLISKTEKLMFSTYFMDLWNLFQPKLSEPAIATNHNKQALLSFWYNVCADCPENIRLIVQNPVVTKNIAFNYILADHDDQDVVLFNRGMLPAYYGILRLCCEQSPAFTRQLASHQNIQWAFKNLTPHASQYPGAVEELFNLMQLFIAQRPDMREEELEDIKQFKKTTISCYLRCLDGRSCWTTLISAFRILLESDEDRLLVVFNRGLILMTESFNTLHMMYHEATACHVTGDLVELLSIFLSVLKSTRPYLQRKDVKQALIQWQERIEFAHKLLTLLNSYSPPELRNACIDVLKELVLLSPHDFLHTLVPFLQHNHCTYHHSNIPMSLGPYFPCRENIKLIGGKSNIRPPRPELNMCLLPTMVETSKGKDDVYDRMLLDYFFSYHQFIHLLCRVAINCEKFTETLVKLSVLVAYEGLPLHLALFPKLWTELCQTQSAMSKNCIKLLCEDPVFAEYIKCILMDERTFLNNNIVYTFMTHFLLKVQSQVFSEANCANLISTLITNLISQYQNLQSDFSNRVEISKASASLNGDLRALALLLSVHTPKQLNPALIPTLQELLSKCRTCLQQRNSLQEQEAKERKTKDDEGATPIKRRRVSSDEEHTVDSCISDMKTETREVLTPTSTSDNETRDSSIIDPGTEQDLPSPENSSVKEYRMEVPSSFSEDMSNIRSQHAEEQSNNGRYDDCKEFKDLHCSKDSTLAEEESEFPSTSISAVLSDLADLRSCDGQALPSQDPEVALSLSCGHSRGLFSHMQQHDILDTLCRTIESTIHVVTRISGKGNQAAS

O=C(CCl)N(C1=CCCCC1)C1CC1
inactive: USP34 -0.0141 | USP36 -0.116 | USP38 -0.172 | USP39 -0.177 | USP4 0.0249
